Experimental data published in PubChem BioAssay (NCI).
This is part of a sample that, as a whole, favours compounds with a hit. Of some 83,000 tested, about 20% had one in any assay.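 Activity criterion: percent growth below 10, measured after cells in 96-well plates were exposed to a single compound concentration for 48 hours.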 Unmarked numbers belong to inactive results. The source made the active and inactive calls.

What was measured:
Assay in all cases: NCI-60 one-dose screen, 48 h (100 = growth as untreated, 0 = no growth, -100 = all killed)
Details in all cases: 10 µM unless noted
[1] = system: NCI-H23 lung
[2] = system: NCI-H322M lung
[3] = system: HOP-62 NSCLC
[4] = system: NCI-H460 lung
[5] = system: HOP-92 NSCLC
[6] = system: NCI-H522 lung
[7] = system: A549/ATCC NSCLC
[8] = system: 786-0 renal
[9] = system: DU-145 prostate
[10] = system: K-562 leukemia
[11] = system: MALME-3M melanoma
[12] = system: MDA-MB-231 breast
[13] = system: RXF 393 renal
[14] = system: SF-268 CNS
[15] = system: SF-295 CNS
[16] = system: SF-539 CNS
[17] = system: UACC-257 melanoma
[18] = system: M14 melanoma
[19] = system: HCT-15 colon

## Cc1sc2ncn(CC(=O)Nc3ccc(S(N)(=O)=O)cc3)c(=O)c2c1C
[1]
  growth: 102%
[2]
  growth: 96.8%
[3]
  growth: 101%
[4]
  growth: 105%
[5]
  growth: 102%
[6]
  growth: 92.5%
[7]
  growth: 98%
[8]
  growth: 101%
[9]
  growth: 112%
[10]
  growth: 103%
[11]
  growth: 102%
[12]
  growth: 102%
[13]
  growth: 114%
[14]
  growth: 97.9%
[15]
  growth: 104%
[16]
  growth: 96%
[17]
  growth: 97.7%
[18]
  growth: 114%
[19]
  growth: 102%

## C[C@@H](C(=O)NCCCC#Cc1cnc(Nc2ccc(C#N)cc2)nc1NC1CC1)N(C)C(=O)/C=C/CN(C)C
[1]
  growth: 22.8%
[2]
  growth: 63%
[3]
  growth: 44.2%
[4]
  growth: 15.3%
[5]
  growth: 107%
[6]
  growth: 59.1%
[7]
  growth: 32.8%
[8]
  growth: 39.8%
[9]
  growth: 38.4%
[10]
  growth: 14.1%
[11]
  growth: 22.5%
[12]
  growth: 77.8%
[13]
  growth: -1.36% (active)
[14]
  growth: 48.4%
[15]
  growth: 25.9%
[16]
  growth: 9.99% (active)
[17]
  growth: 40.2%
[18]
  growth: 26.7%
[19]
  growth: 29.9%

## COc1cc(/C=C/C(=O)c2ccc(Nc3nc(NCCO)nc(N4CCOCC4)n3)cc2)cc(OC)c1OC
[1]
  growth: 15.7%
[2]
  growth: 30.9%
[3]
  growth: 34.3%
[4]
  growth: -20.8% (active)
[5]
  growth: 39.7%
[6]
  growth: 24.1%
[7]
  growth: 14.4%
[8]
  growth: 16.9%
[9]
  growth: 17.9%
[10]
  growth: 10.7%
[11]
  growth: 40%
[12]
  growth: 32.9%
[13]
  growth: 6.75% (active)
[14]
  growth: 17.5%
[15]
  growth: 66.6%
[16]
  growth: -5.44% (active)
[17]
  growth: 48.8%
[18]
  growth: 26.8%
[19]
  growth: 2.16% (active)

## COc1ccc(C2Nc3ncnc(N)c3N=C3c4ccccc4C(=O)C32)cc1 (stereo unspecified)
[1]
  growth: 101%
[2]
  growth: 101%
[3]
  growth: 85.2%
[4]
  growth: 104%
[5]
  growth: 55.4%
[6]
  growth: 101%
[7]
  growth: 96.3%
[8]
  growth: 93.5%
[9]
  growth: 102%
[10]
  growth: 84.5%
[11]
  growth: 101%
[12]
  growth: 97.9%
[14]
  growth: 84%
[15]
  growth: 96.9%
[16]
  growth: 100%
[17]
  growth: 102%
[18]
  growth: 94.8%
[19]
  growth: 89.4%

## CN1CCN(Cc2ccc(C(=O)Nc3cncc(C#Cc4cnc(N)c5ccccc45)c3)cc2C(F)(F)F)CC1
[1]
  growth: -41.8% (active)
[2]
  growth: -31.5% (active)
[3]
  growth: -48.4% (active)
[4]
  growth: -80.8% (active)
[5]
  growth: 45.2%
[6]
  growth: -54.3% (active)
[7]
  growth: -67.8% (active)
[8]
  growth: -82.1% (active)
[9]
  growth: -87.2% (active)
[10]
  growth: -46% (active)
[11]
  growth: -86.9% (active)
[12]
  growth: -82.2% (active)
[13]
  growth: -81.5% (active)
[14]
  growth: -69.5% (active)
[15]
  growth: -82.7% (active)
[16]
  growth: -95.9% (active)
[17]
  growth: -75% (active)
[18]
  growth: -85.2% (active)
[19]
  growth: -37.6% (active)

## COc1ccccc1C1=C(Br)C(=O)c2nc(C)ccc2C1=O
[1]
  growth: 93.4%
[2]
  growth: 100%
[3]
  growth: 106%
[4]
  growth: 99.4%
[5]
  growth: 86.3%
[6]
  growth: -38% (active)
[7]
  growth: 109%
[8]
  growth: 104%
[9]
  growth: 109%
[10]
  growth: 65%
[11]
  growth: 62.4%
[12]
  growth: 96.6%
[13]
  growth: 102%
[14]
  growth: 97.5%
[15]
  growth: 98.6%
[16]
  growth: 105%
[17]
  growth: 99.6%
[18]
  growth: 93.7%
[19]
  growth: 96.7%

## COc1ccc(OC)c(/C=C/C(=O)c2c(C)nc3ccccc3c2/C=C/c2ccccc2)c1
[1]
  growth: 58.8%
[2]
  growth: 78.5%
[3]
  growth: 90.7%
[4]
  growth: 28.6%
[5]
  growth: 48.5%
[6]
  growth: 23.7%
[7]
  growth: 55.8%
[8]
  growth: 89.2%
[9]
  growth: 54.2%
[10]
  growth: 17%
[11]
  growth: 103%
[12]
  growth: 51.9%
[13]
  growth: 69.6%
[14]
  growth: 73.7%
[15]
  growth: 76%
[16]
  growth: 99.6%
[17]
  growth: 72%
[18]
  growth: 81.5%
[19]
  growth: 37.6%

## O=C(/C=C/c1ccc(Cl)cc1)c1ccc(Nc2nc(NCCO)nc(N3CCOCC3)n2)cc1
[1]
  growth: 94.8%
[2]
  growth: 90.8%
[3]
  growth: 89.6%
[4]
  growth: 98.1%
[5]
  growth: 98.6%
[6]
  growth: 87.2%
[7]
  growth: 68%
[8]
  growth: 90.6%
[9]
  growth: 92.9%
[10]
  growth: 44.5%
[11]
  growth: 99.5%
[12]
  growth: 84.3%
[13]
  growth: 71.3%
[14]
  growth: 82%
[15]
  growth: 94.5%
[16]
  growth: 90.4%
[17]
  growth: 101%
[18]
  growth: 105%
[19]
  growth: 44.8%
